An excerpt weighted towards active compounds, which were near 13% of everything screened.
CHOP inh = inhibitors of CHOP promoter induction, primary screen, cell-based, unfolded protein response, luciferase reporter; hit rate 3.8% among 220,000; inhibition, % at 10 µM; CHO-K1 CHOP-promoter luciferase, tunicamycin-induced, 15-18 h;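 active = compounds that reduced the stress-induced luciferase reporter signal by more than about 70% of percent inhibition, limit read from the data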;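 also: 0% = tunicamycin plus vehicle and 100% = wells without tunicamycin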
RAM network inh = inhibitors of the yeast RAM network, primary screen, dse1pr::URA3 reporter, 5-FOA selection | inhibition, % at 50 µM | hit rate 1.8% among 190,000 | S. cerevisiae dse1pr::URA3 reporter, 5-FOA growth OD615, 2 d; analog-sensitive cbk1-as2 kinase mutant strain;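 active = inhibition above a set limit, 3 SD over mean compound inhibition, cut at about 8.4% in these data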;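 also: 0% = DMSO-only wells with no growth and 100% = 10 µM 1-NA-PP1 full growth; inhibition rescues growth on 5-FOA so higher OD means more RAM inhibition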
L major viab = Leishmania major promastigote growth inhibition, primary screen; inhibition, % at 10 µM; hit rate 9% among 200,000; Leishmania major promastigotes, resazurin fluorescence viability; in the data active = inhibition above about 50%;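 also: promastigotes grown with compound for 44 hours at 28 °C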
WT yeast gro inh = growth inhibition of WT strain, primary screen, mitochondrial fusion inhibitor project, WT and mutant strains, chemical genetic; mitochondrial fusion phenotypic screen; inhibition, % at 10 µM; hit rate 2.1% among 190,000; AID 1362, 2008; in the data active = inhibition above about 58%; tested in S. cerevisiae
The depositor's hits bear a star; . = not tested or not shown.

SMILES	CHOP inh	RAM network inh	L major viab	WT yeast gro inh
COc1cc(N)ccc1NC(=O)c1cccs1	22	2	73*	-5
CCCCN(CCCC)/C(N)=N/c1nc(C)cc(C)n1	23	0	45	1
CCOC(=O)c1ccc2c(c1)N(Cc1ccccc1C)C(=O)c1ccccc1S2=O (centres undefined)	42	6	99*	-12
CN(C)C(=S)Nc1nc2ccccc2s1	-295	2	16	74*
COc1ccc(/C=N/Nc2cc(N3CCCC3)nc(N3CCCC3)n2)cc1	31	1	95*	75*
Cc1cc(C)c[n+](-c2[nH]c(=O)sc2/C=N/NC([S-])=Nc2ccccc2)c1	15	5	-7	10
CCOc1ccccc1NC(=O)c1cccc(NC(=O)c2ccco2)c1	.	0	100*	12
Cc1ccc(C(=O)N2CCCC2)cc1S(=O)(=O)Nc1ccccc1	-11	0	3	-3
Cc1nc(NC(=O)c2ccc(Cl)cc2)sc1Cc1ccc2c(c1)OCO2	38	7	73*	1
Cc1c(C(=O)Nc2ccccc2)csc1-c1ccccc1	39	4	-9	31
O=S(=O)(c1ccc(-c2csc(Nc3ccc(Br)cc3)n2)cc1)N1CCCC1	40	6	-3	11
CCOc1ccc(NC(=O)CC2SC(=O)N(c3ccccc3)C2=O)cc1 (centres undefined)	-7	5	-7	-3
O=C(Nc1ccc(Cl)cc1)OCCn1nnnc1C(c1ccccc1Cl)N1CCOCC1 (centres undefined)	24	0	90*	-27
Cc1ccc(NCCC(=O)c2cccs2)cc1C	5	4	43	4
CC(NC(=O)C12CC3CC(CC(C3)C1)C2)C(=O)N/N=C/C1=C(N2CCOCC2)C(=C\c2cccc([N+](=O)[O-])c2)/CC1 (centres undefined)	-6	5	98*	12
CC1(C)CC(=O)C(C2C3=C(CC(C)(C)CC3=O)Oc3ccccc32)C(=O)C1 (centres undefined)	40	.	.	.
COCc1cc(C)nc(SCC(=O)Nc2cccc(C)c2C)c1C#N	32	4	-2	-10
CCN1CCN(CCCCSc2ccccc2)CC1	6	0	78*	-18
CC(=O)Nc1ccc(OCC(O)Cn2ccnc2)cc1 (centres undefined)	-22	0	-5	-13
COc1ccc(OCC(O)CN2CCCCCC2)cc1 (centres undefined)	17	3	12	-1
CCn1nnnc1NCc1cccn1C	-3	0	-5	-16
O=C(NCC1CCCO1)C1CCN(S(=O)(=O)N2CCCC2)CC1 (centres undefined)	3	1	-5	11
COc1cc(C=C(C(C)=O)C(C)=O)ccc1O	19	0	63*	-10
Clc1ncnc2scc(-c3ccccc3)c12	42	0	5	5
CCc1sc(N(C(=O)Cc2ccccc2)c2ccc(F)cc2)nc1-c1ccccc1	-7	9.1*	3	11
SMILES	CHOP inh	RAM network inh	L major viab	WT yeast gro inh
COc1ccc(-n2nc(C(=O)Nc3ccc4c(c3)OCO4)c3c4ccccc4n(C)c3c2=O)cc1	.	.	12	.
COC(=O)/C(=N/Nc1ccccc1C)Sc1nnc(C(O)c2ccccc2)n1-c1ccccc1 (centres undefined)	16	8.8*	-9	-7
CCc1ccc2c(c1)C(c1ccc([N+](=O)[O-])cc1)=NNC(c1ccc(F)cc1)=N2	86*	4	5	7
COc1cc(OC)cc(-c2nnc(SCC(=O)N3CCCc4ccccc43)o2)c1	-15	2	-2	17
Cc1cccc[n+]1CC(=O)/C=C1\N(C)c2ccccc2C1(C)C	14	2	84*	-3
O=C(O)Cn1nc(-c2ccccc2)oc1=O	-1	1	-8	-19
CCOc1ccccc1CNC(=O)C1CCN(C(=O)c2sccc2-n2cccc2)CC1	30	7	7	-7
Cc1ccc(S(=O)(=O)N(CC(=O)N/N=C/c2ccco2)c2cc(Cl)cc(Cl)c2)cc1	75*	3	-1	1
CCCCn1c(=N)n(CC(O)COc2ccccc2)c2ccccc21 (centres undefined)	-3	2	55*	33
CC(C)(C)Nc1nc(SCc2ccccc2)nc(N2CCOCC2)n1	74*	3	30	66*
CCCCOc1ccc(/C=C/C(=O)Nc2ccc(C(N)=O)cc2)cc1	-7	3	91*	-9
Cn1c(NCC(O)CO)nc2c1c(=O)n(Cc1ccc(Cl)c(Cl)c1)c(=O)n2C (centres undefined)	19	1	73*	2
COc1ccccc1C1(CC(=O)Nc2nccs2)CCOC(C(C)C)C1 (centres undefined)	13	-1	85*	6
O=C1CSC(=S)N1Cc1cccnc1	2	2	100*	6
Cc1ccc(C(c2nnnn2C2CCCC2)N2CCN3CCCC3C2)cc1 (centres undefined)	24	0	87*	14
CCn1ncc(CNC(=O)c2cccc([N+](=O)[O-])c2)c1C	11	0	-4	-3
COc1cccc(-c2nc(N3CCC(C)CC3)c3ccccc3n2)c1O	59	-1	30	43
Cc1ccc(-c2nnc3n2N=C(c2ccc(Br)cc2)CS3)cc1	89*	4	0	14
Cc1cc(SCC(=O)c2cccs2)nc2c(C)cccc12	24	8.9*	-3	-43
CCc1ccc(NC(=S)N(CCCN2CCOCC2)Cc2ccccn2)cc1	-15	0	68*	-14
CC(C)(C)c1ccc(O)c(/C=N\O)c1	78*	1	6	-4
CC(C)c1ccc(NC(=O)NC2CC3CCC(C2)N3Cc2cccs2)cc1 (centres undefined)	34	0	73*	3
Cc1ccc(NC(=S)NCC2CCCO2)cc1C (centres undefined)	2	0	-6	0
Cc1nc2ccccn2c1C(=O)/C=C/c1ccc(F)cc1	-59	1	86*	12
COc1ccc(CCNC(=O)COc2ccc(C)nc2[N+](=O)[O-])cc1	7	0	1	3
SMILES	CHOP inh	RAM network inh	L major viab	WT yeast gro inh
CN(CCCNC(=O)c1cccn2c(=O)c3ccccc3nc12)Cc1ccccc1	3	0	100*	-2
CCOc1ccc(S(=O)(=O)NCc2ccc(C)cc2)c2cccnc12	-2	0	98*	-11
COc1cc(C)ccc1OCCOc1c(Cl)cc(Cl)cc1Cl	43	9.9*	-7	2
Clc1ccc(CNC2CCCC2)cc1	-6	-1	37	8
CCC(C)C(NC(=O)c1ccccc1NC(=O)c1ccco1)C(=O)NNC(=O)c1ccc(OC)cc1 (centres undefined)	20	4	3	3
CCOC(=O)C(=O)/C(C#N)=C/Nc1ccccc1	14	4	-2	-8
Cc1onc(-c2ccccc2Cl)c1C(=O)N1CC(C)OC(C)C1 (centres undefined)	5	1	3	-20
COc1ccc(N(CC(=O)Nc2ccc3c(c2)OCO3)S(=O)(=O)c2ccccc2)cc1OC	-3	.	.	.

Bioassay records as filed in PubChem.
